According to PMC12431657, “Discovery and mechanistic insights of dibenzoylmethane as a broad spectrum inhibitor of coronavirus” (PLOS Pathogens, 2025):

Each compound was assayed on HCoV-OC43. Conditions: 24 h, 10 µM; inhibitor.
Parameters: species or system RD

Row | Structure (SMILES) | OC43 Inhibition rate
1 | C=C1C(=O)O[C@@H]2[C@H]3O[C@]3(C)CC/C=C(\C)CC[C@@H]12 [Parthenolide] | 36.9
2 | CC1=C[C@]23C(=O)[C@@H](C=C(COC(=O)c4ccccc4)[C@@H](O)[C@]2(O)[C@H]1OC(=O)c1ccccc1)[C@H]1[C@@H](C[C@H]3C)C1(C)C [Ingenol 3,20-dibenzoate, ingenol 3,20-dibenzoate] | 82.9
3 | Cc1c([C@H](C)[C@@H]2NC[C@@H](C)C[C@H]2O)ccc2c1C[C@H]1[C@H]2CC=C2C[C@@H](O)CC[C@@]21C [Veratramine, veratramine] | 77.2
